The nature of assay [1]: qHTS assay for small molecule agonists of the p53 signaling pathway - cell viability (AID 651633; calls by dose curve;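 further: p53RE-bla HCT reporter cells with a stable beta-lactamase p53 reporter; series mostly up to about 83 µM; nearly all actives have a fitted effect of over 30% in size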). The essentials: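 p53RE-bla cells were treated with compound for 16 hours at 37 C. Cytotoxicity was then measured as CellTiter-Glo luminescence after 30 min at room temperature.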
A short description of assay [2]: qHTS assay for small molecule disruptors of the mitochondrial membrane potential - cell viability (AID 720634; calls by dose curve;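 further: human HepG2 liver cancer cells; series mostly up to about 83 µM; nearly all actives have a fitted effect of over 20% in size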). An outline of the steps: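 HepG2 cells, 2,000 per well, attached overnight, then treated 1 hr at 37 C, 5% CO2. Viability read as ATP by CellTiter-Glo luminescence after 30 min at room temperature. Read in the same wells as the m-MPI membrane-potential dye assay.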

A short description of assay [3]: qHTS assay for small molecule disruptors of the mitochondrial membrane potential (AID 720635). Further: potency means the concentration at half of the fitted maximal effect. An outline of the steps: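 HepG2 cells exposed to compound 1 hr at 37C, then Mito-MPS dye 30 min. Ratio read of aggregate (540/590 nm) versus monomer (490/535 nm) fluorescence.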
On the technique in general: Quantitative high-throughput screening tests each substance at several concentrations.

Assay [4] in a line: qHTS assay to test for compound auto fluorescence at 590 nm (red) in HepG2 cells (AID 720674). An outline of the steps: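 HepG2 cells, 2,000 per well in MEM with 10% FBS, attached overnight at 37 C, then got 23 nL compound or DMSO. After 1 hr at 37 C, 5% CO2, red fluorescence was read at 540/590 nm against Rose Bengal sodium as reference.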
Assay [5] can be described thus: qHTS assay to test for compound auto fluorescence at 460 nm (blue) in HEK293 cells (AID 720678). The essentials:
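Blue read-out at excitation 405 nm and emission 460 nm follows overnight compound exposure of HEK293 cells at 37C in 5% CO2. Activity is given as auto fluorescence equivalency to triamterene.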

The nature of assay [6]: qHTS assay to test for compound auto fluorescence at 535 nm (green) in HEK293 cell free culture (AID 720682). An outline of the steps:
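Read-out: 485/535 nm fluorescence intensity, calibrated against fluorescein. Medium only (DMEM + 10% FBS, no cells); test compound or DMSO vehicle added by pintool before plate reading.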

Assay [7] can be described thus: qHTS assay to test for compound auto fluorescence at 590 nm (red) in HEK293 cell free culture (AID 720683). The essentials: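 Cell-free wells of DMEM with 10% FBS received compound, and intrinsic fluorescence was read at excitation/emission 540/590 nm. Values expressed as equivalence to Rose Bengal sodium.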
Assay [8] in a line: qHTS assay to test for compound auto fluorescence at 590 nm (red) in HepG2 cell free culture (AID 720684). An outline of the steps: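 Compound was pinned into wells holding MEM with 10% FBS and no cells, and red fluorescence was read at Ex/Em 540/590 nm. Signal is expressed as auto fluorescence equivalency relative to Rose Bengal sodium.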
Assay [9] concerns the target Glucocorticoid receptor (Homo sapiens) (UniProt P04150). Put plainly: qHTS assay to identify small molecule agonists of the glucocorticoid receptor (GR) signaling pathway (AID 720691; active means well fitted activation curve with a large enough effect in the signal ratio in the repeat runs, not every such curve was filed as active; inconclusive means weak or mixed curves, or effect the other way; inactive means no such curve, though single readings can be large or run the other way; the % refers to the signal ratio; further: potency means the concentration at half of the fitted maximal effect). The essentials: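 GR-bla HeLa cells carrying a GRE-driven beta-lactamase reporter, exposed to compounds for 18 h at 37 C. Reporter activation read as fluorescence after 2 h with LiveBLAzer B/G FRET substrate at room temperature.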

For assay [10] the target is unchanged. Put plainly: qHTS assay to identify small molecule antagonists of the glucocorticoid receptor (GR) signaling pathway (AID 720692; active means well fitted inhibition curve with a large enough effect in the signal ratio in the repeat runs, not every such curve was filed as active; inconclusive means weak or mixed curves, or effect the other way; inactive means no such curve, though single readings can be large or run the other way; the % refers to the signal ratio). The essentials: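 GR-bla HeLa cells carrying a GRE-driven beta-lactamase reporter received compound after 4 h plating, then dexamethasone (5 nM final). After 18 h at 37C, the FRET substrate was loaded for 2 h at room temperature and fluorescence read.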

Assay [11] in a line: qHTS assay for small molecules that induce genotoxicity in human embryonic kidney cells expressing luciferase-tagged ATAD5 (AID 651632). Further: nearly all actives have a fitted effect of over 15% in size. The essentials: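 HEK293T cells carrying luciferase-tagged ATAD5 were given compound or DMSO vehicle and incubated 16 hr at 37C, 5% CO2. Luciferase activity was read after 30 min at room temperature with Amplite; a rise signals genotoxic stress.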

Assay [12] in a line: qHTS assay for small molecules that induce genotoxicity in human embryonic kidney cells expressing luciferase-tagged ATAD5 - cell viability (AID 651634; calls by dose curve; further: nearly all actives have a fitted effect of over 25% in size). An outline of the steps: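 HEK293T cells carrying luciferase-tagged ATAD5, 2,000 cells/well, exposed to compound for 15.5 hr at 37C. Viability read as live-cell protease activity by CellTiter-Fluor fluorescence after 30 min at 37C.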

Assay [13] can be described thus: qHTS assay to test for compound auto fluorescence at 535 nm (green) in HepG2 cells (AID 720675).
Assay [14] is described as follows: qHTS assay to test for compound auto fluorescence at 590 nm (red) in HEK293 cells (AID 720679). An outline of the steps: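 Red channel, Ex/Em 540/590nm; signal expressed as equivalency to Rose Bengal sodium. HEK293, 2,000 cells/well, 10% dialyzed FBS; 23 nL compound pinned after 4-5 hr attachment; overnight 37C/5% CO2 before reading.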
A short description of assay [15]: qHTS assay to test for compound auto fluorescence at 535 nm (green) in HEK293 cells (AID 720680).
A short description of assay [16]: qHTS assay to test for compound auto fluorescence at 460 nm (blue) in HEK293 cell free culture (AID 720681). The essentials:
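Compounds were added to cell-free DMEM with 10% FBS and fluorescence read directly. The blue channel used 405 nm excitation and 460 nm emission, with triamterene as the reference fluorophore.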

Assay [17] in a line: qHTS assay to test for compound auto fluorescence at 460 nm (blue) in HepG2 cell free culture (AID 720685). The essentials:
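Compound (23 nL) or DMSO pinned into cell-free MEM with 10% FBS; blue fluorescence read at 405/460 nm excitation/emission, expressed as auto-fluorescence equivalency to triamterene.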

The nature of assay [18]: qHTS assay to test for compound auto fluorescence at 535 nm (green) in HepG2 cell free culture (AID 720686).
Assay [19] can be described thus: qHTS assay to test for compound auto fluorescence at 460 nm (blue) in HepG2 cells (AID 720687). The essentials:
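HepG2 cells in MEM with 10% FBS, attached overnight at 37 C, were exposed to compound or DMSO for 1 hr at 37 C, 5% CO2. Blue fluorescence was read at 405/460 nm, with triamterene as reference fluorophore.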

SMILES strings stand for the structures. Values without a mark were called inactive. Calls of active or inactive are those of the source. Unless noted, the call rests on the fitted dose curve; in most records, active means well fitted curve in the direction sought with a large enough effect in the repeat runs; inconclusive means weak or mixed curves; inactive means no such curve, though single readings can be large; an effect the other way counts as inactive or inconclusive.

Chain of Glucocorticoid receptor (Homo sapiens) (P04150 whole entry, looked up): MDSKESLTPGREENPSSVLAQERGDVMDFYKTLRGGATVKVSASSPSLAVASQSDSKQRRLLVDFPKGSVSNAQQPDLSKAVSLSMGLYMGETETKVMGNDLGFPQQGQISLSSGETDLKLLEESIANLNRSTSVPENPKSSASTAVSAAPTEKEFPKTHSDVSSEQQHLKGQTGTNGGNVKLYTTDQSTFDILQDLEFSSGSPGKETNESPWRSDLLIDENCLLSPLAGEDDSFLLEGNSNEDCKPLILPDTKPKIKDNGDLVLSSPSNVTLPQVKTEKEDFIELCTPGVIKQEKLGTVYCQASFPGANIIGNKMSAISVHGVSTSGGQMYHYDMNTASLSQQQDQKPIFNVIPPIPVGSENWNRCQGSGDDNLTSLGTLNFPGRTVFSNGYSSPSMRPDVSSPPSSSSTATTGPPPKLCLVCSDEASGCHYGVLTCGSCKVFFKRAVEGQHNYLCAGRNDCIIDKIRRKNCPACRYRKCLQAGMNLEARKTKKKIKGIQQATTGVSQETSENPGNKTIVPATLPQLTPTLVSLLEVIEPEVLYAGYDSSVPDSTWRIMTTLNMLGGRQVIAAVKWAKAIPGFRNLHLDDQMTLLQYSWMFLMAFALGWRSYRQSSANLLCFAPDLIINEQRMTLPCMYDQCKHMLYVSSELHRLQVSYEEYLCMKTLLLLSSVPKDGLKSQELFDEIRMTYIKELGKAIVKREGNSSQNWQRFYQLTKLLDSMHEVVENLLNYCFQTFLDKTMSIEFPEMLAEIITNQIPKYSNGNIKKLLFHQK

Consider `O=C(Cl)c1cccc([N+](=O)[O-])c1`, for which the Potency result in assay [1], in assay [2], in assay [3], in [9] and in assay [10] was “inactive” in each case. Further, the outcome in assay [4], in assay [5], in assay [6], in [7] and in [8] was inactive.

Consider `Clc1cccc(-c2cc(Cl)cc(Cl)c2)c1`, for which the Potency result in [11], in [12] and in [2] was “inactive” each time. The call in assay [4], in assay [13], in [5], in assay [14], in assay [15] and in assay [16] was inactive. Moreover, the outcome in [6], in [7], in [8], in [17], in [18] and in [19] was inactive.

In the case of `CC1=NN(c2cc(Cl)c(S(=O)(=O)O)cc2Cl)C(=O)C1N=Nc1ccc(S(=O)(=O)O)cc1` (stereo not given), the Potency result in [11], in [1], in [2] and in assay [3] was “inactive” in each case. Also, the call in assay [4], in assay [13], in assay [5], in [15], in [16] and in assay [6] was inactive. Also, the result in assay [7], in assay [17] and in assay [18] was inactive.

With `O=C1Nc2ccc([N+](=O)[O-])cc2C1=O`, the Potency result in assay [11], in assay [1], in assay [9] and in assay [10] was “inactive” in each case. Besides, the call in assay [4], in assay [13], in assay [5], in assay [14], in assay [15] and in [16] was inactive. Moreover, the molecule was called inactive in [6], in assay [8], in assay [17], in assay [18] and in assay [19].

Turning to `O=CCCc1ccccc1`, the Potency entry in [1], in [12] and in [2] was “inactive” throughout. For the same molecule, the molecule was classed as inactive in [4], in assay [13], in [5], in [15], in assay [16] and in assay [6]. For the same molecule, the molecule was called inactive in assay [7], in assay [17], in [18] and in assay [19].

With `Cc1c[nH]c(=S)[nH]c1=O`, the Potency entry in assay [11], in [12] and in assay [2] was “inactive” each time. The molecule was called inactive in [4], in assay [5], in [14], in [15], in assay [16] and in assay [6]. Moreover, the molecule was classed as inactive in assay [7], in assay [8], in [17], in [18] and in assay [19].

For `Cc1nc(-c2ccccn2)ncc1C(=O)Nn1cc(C)c2cc(F)ccc21`, the Potency entry in assay [1], in [12], in assay [2], in assay [3], in assay [9] and in assay [10] was “inactive” in each case. The molecule was called inactive in assay [4], in [13], in assay [5], in assay [14], in [15] and in assay [16]. Besides, the call in assay [6], in assay [7], in assay [8], in [17], in assay [18] and in assay [19] was inactive.

Take `CCOC(=O)CS`: the Potency result in [1], in [12], in assay [9] and in assay [10] was “inactive” throughout. Further, the result in assay [4], in [13], in assay [5], in [15], in assay [16] and in assay [6] was inactive. For the same molecule, the result in [7], in [17], in assay [18] and in assay [19] was inactive.

As to `NS(=O)(=O)c1cc(-c2nn[nH]n2)c(NCc2cccs2)cc1Cl`, the Potency entry in [1], in assay [12], in [2], in [9] and in assay [10] was “inactive” each time. The result in [4], in assay [13], in assay [5], in assay [14], in assay [16] and in [6] was inactive. Moreover, the result in assay [7], in [8], in assay [17] and in [18] was inactive.

Consider `CCN(CC)CCOc1ccc(Cc2ccccc2)cc1`, for which the Potency entry in assay [12] and in assay [2] was “inactive” in each case. In addition, the molecule was called inactive in [4], in [13], in assay [5], in [14], in assay [16] and in assay [6]. The call in assay [7], in assay [8], in assay [18] and in assay [19] was inactive.

On to `CCCCC(=O)O[C@]1(C(=O)CO)[C@H](C)C[C@H]2[C@@H]3CCC4=CC(=O)C=C[C@]4(C)[C@@]3(F)[C@@H](O)C[C@@]21C`, for which the Potency entry in [11] and in assay [12] was “inactive” each time. Besides, the values for the Potency in [3] and in [9] were 10.6 µM (active) and 0.0043 µM [inconclusive] (active), respectively. For the same molecule, the call in assay [4], in assay [13], in [5], in assay [14], in [15] and in [16] was inactive. The call in [6], in [7], in assay [17], in assay [18] and in assay [19] was inactive.

With `CC(C)O`, the Potency result in [11], in assay [12] and in [3] was “inactive” throughout. The outcome in assay [4], in assay [13], in assay [5], in assay [14], in assay [15] and in assay [16] was inactive. Also, the outcome in assay [6], in [7], in assay [8], in assay [17], in assay [18] and in assay [19] was inactive.

With `Oc1ccccc1F`, the Potency result in [11], in assay [12], in [2], in [9] and in [10] was “inactive” each time. Further, the result in assay [4], in assay [13], in assay [5], in [15], in assay [16] and in [6] was inactive. The outcome in [8], in assay [17], in assay [18] and in [19] was inactive.

Regarding `CCOc1ccc(OCC)c(Cl)c1`, the Potency entry in assay [1], in [12], in [2] and in assay [9] was “inactive” in each case. Moreover, the call in assay [4], in [13], in assay [5], in assay [14], in [15] and in [16] was inactive. Further, the molecule was called inactive in assay [6], in assay [7], in assay [8], in assay [17], in assay [18] and in [19].

Values taken from PubChem BioAssay (Tox21).
